Article PMC4336329 (PLoS ONE, 2015)
The campaign covered roughly 310,000 compounds. About 14,000 (4.5%) showed an effect of 50% or more. Effects have a minus sign here. Shown is part of a subset that was picked to be rich in strong results.

biological target: human ether-à-go-go-related gene (hERG) potassium channel (human, UniProt Q12809); assay: primary screen, population patch clamp on CHO cells stably expressing hERG; higher = less effect of the substance
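Further: peak tail current of the secondary pulse compared with the same well before compound.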

human ether-à-go-go-related gene (hERG) potassium channel, sequence (Q12809 whole entry, looked up): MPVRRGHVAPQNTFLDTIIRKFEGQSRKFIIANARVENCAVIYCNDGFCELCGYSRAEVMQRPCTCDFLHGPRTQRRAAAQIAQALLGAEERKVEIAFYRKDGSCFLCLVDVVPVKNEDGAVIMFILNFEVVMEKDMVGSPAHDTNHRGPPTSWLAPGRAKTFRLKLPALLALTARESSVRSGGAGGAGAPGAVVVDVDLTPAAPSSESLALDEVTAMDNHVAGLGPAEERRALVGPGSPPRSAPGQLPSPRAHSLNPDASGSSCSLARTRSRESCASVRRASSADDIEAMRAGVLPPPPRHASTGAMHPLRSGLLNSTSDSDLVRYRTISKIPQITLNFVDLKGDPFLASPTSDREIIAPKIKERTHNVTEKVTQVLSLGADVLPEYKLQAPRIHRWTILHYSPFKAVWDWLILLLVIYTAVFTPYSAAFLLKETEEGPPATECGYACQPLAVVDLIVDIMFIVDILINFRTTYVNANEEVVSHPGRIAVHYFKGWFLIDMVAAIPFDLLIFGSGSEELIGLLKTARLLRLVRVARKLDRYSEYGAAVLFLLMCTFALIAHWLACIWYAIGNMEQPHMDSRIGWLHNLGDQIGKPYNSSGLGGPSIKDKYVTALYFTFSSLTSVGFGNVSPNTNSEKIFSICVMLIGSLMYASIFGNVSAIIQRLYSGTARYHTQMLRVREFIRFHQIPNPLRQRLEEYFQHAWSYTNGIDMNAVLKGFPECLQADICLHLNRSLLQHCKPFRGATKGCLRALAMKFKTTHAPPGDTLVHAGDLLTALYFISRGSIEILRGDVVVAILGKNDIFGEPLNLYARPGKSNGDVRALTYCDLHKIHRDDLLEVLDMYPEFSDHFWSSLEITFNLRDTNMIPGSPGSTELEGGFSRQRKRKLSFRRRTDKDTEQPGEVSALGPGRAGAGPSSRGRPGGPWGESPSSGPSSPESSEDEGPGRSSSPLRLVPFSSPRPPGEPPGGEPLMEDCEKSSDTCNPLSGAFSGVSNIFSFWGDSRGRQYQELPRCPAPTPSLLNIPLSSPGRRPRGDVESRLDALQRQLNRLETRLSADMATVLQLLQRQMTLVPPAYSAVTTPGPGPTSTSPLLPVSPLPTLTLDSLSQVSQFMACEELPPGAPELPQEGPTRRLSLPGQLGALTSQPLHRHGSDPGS

SMILES	hERG current change (%, negative = inhibition) at 10uM
Cc1ccccc1-c1cnn(-c2cccc([N+](=O)[O-])c2)c1N	-56.7%
Cc1ccc([N+](=O)[O-])cc1N=C(c1cccc([N+](=O)[O-])c1)N1CCOCC1	-26%
Cc1ccc(N(CC(=O)NCC(O)c2ccccc2)S(=O)(=O)c2ccc(C)cc2)cc1 (centres unmarked)	-65.9%
CN(CCc1ccccn1)C(=S)Nc1ccc(Cl)c(Cl)c1	-3.59%
COc1ccc(-c2noc(=O)n2Cc2ccccc2Cl)cc1	-8.73%
O=C(C1CCCN1S(=O)(=O)c1cccc2cccnc12)N1CCN(c2ccccc2)CC1 (centres unmarked)	-45%
CCNC(=O)CN(c1ccc(C)cc1)S(=O)(=O)c1ccccc1	7.75%
Cc1occc1-c1nnc(SCCNCCO)o1.O=C(O)C(=O)O	63.6%
O=[N+]([O-])c1ccc2nc(NCCCO)nc(-c3ccccc3)c2c1	-22.7%
O=C(CSc1ccc2nnc(-c3ccccn3)n2n1)Nc1ccccc1F	-14.7%
CCCNC(=O)c1cc2cc([N+](=O)[O-])ccc2s1	-9.82%
COc1ccc(C(=O)Nc2ccccc2C(N)=O)cc1	-18.9%
CCCCN(Cc1ccccc1)C(=O)C1CCN(Cc2sccc2C)CC1.O=C(O)C(=O)O	-68.3%
CC1(C)CC(=O)C(C=NCCN2CCN(C3CC(=O)N(c4ccc(F)cc4)C3=O)CC2)=C(O)C1 (centres unmarked)	6.86%
CCC(C)C1Nc2ccc(C(=O)NCCc3ccc(OC)c(OC)c3)cc2NC1=O (centres unmarked)	20.4%
Cc1cc(NC(=O)c2ccc([N+](=O)[O-])cc2)n(CCC#N)n1	11%
O=C(CCCSc1nnc(-c2cccs2)n1CC1CCCO1)c1ccccc1 (centres unmarked)	-65.1%
Cc1ccc(C)c(S(=O)(=O)N2CCC3(CC2)OCCN3S(=O)(=O)c2cccs2)c1	5.64%
CC(C)(CN1CCN(Cc2ccccc2)CC1)NS(=O)(=O)c1ccccc1	-39.6%
COc1nc(OC)nc(N2CCC(C(=O)NCc3ccco3)CC2)n1	-18.3%
O=C(COC(=O)c1cc(Cl)ccc1O)NC(=O)NCc1ccccc1	4.6%
CCCc1cc(=O)oc2c(C)c(OCC(=O)Nc3cccnc3)ccc12	-63.6%

SMILES	hERG current change (%, negative = inhibition) at 10uM
COC(=O)c1ccccc1NC(=O)Nc1ccc(Cl)cn1	-3.82%
O=[N+]([O-])c1ccccc1OCC(O)CN1CCN(CC(O)COc2ccccc2[N+](=O)[O-])CC1 (centres unmarked)	-60.2%
CS(=O)(=O)N1CCN(C(=O)c2cc(-c3ccccc3)nc3ccccc23)CC1	-30.8%
COc1ccc(CN2CCCC(CO)(Cc3ccc(F)cc3)C2)cc1C (centres unmarked)	-47.7%
COc1ccccc1NC(=O)N1CCC(c2nc3ccccc3o2)CC1	-6.16%
CC(C)Cc1nnc(NC(=O)CCC(=O)NC2CCCCCC2)s1	-48.6%
O=C(CSc1nnc(COc2ccccc2)o1)c1ccccc1	1.95%
C(=N\c1nc2ccccc2n1CCN1CCOCC1)/c1cccs1	-20.7%
CC(Sc1nc(O)c(-c2ccccc2)c(=O)[nH]1)C(=O)Nc1ccc(Cl)cc1 (centres unmarked)	26.9%
COc1cc(/C=C(\C#N)C(=O)Nc2cccc(C(=O)O)c2)ccc1OCc1ccc(F)cc1	22.6%
O=C(CC12CC3CC(CC(C3)C1)C2)N1CCCOC1	-3.81%
CCc1ccc(C(=O)NNC(=O)c2ccc3c(=O)n4c(nc3c2)CCC4)cc1	5.5%
CCOc1ccc(S(=O)(=O)Nc2ccccn2)c2ccccc12	10.7%
Brc1ccc(CNc2nc3ccccc3n2CCN2CCCCC2)cc1	-62.7%
CN(C)CCNC(C(=O)Nc1cccc(C(F)(F)F)c1)c1ccccc1.O=C(O)C(=O)O (centres unmarked)	-56.7%
COc1ccc(CC(=O)NNc2ncnc3c2cnn3-c2ccc(C)cc2)cc1OC	10.5%
COCCC(=O)N1CCC(Oc2ccc(C(=O)N(C)C(C)c3ccon3)cc2)CC1 (centres unmarked)	13.1%
COc1ccc(N2CCN(C(=O)C(=O)c3cn(CC(=O)N4CCOCC4)c4ccccc34)CC2)cc1	2.05%
O=C(O)CSc1nnc(-c2cccs2)n1-c1ccc(Cl)cc1	-6.94%
COc1ccc(CN2CCN(Cc3ccc(OC)c(OC)c3OC)CC2)cc1.O=C(O)C(=O)O	-41.3%
O=C(NC(=S)Nc1ccc(CN2CCOCC2)cc1)c1ccc2c(c1)OCCO2	-13.9%
Cn1ncc(N)c1C(=O)Nc1cccc(C(F)(F)F)c1	1.42%
